Screening results deposited in PubChem BioAssay by several laboratories.
Sampled rows, rich in hits. Any-hit rate of the full collection: about 3.1%.
PREPL inhibitor – PREPL enzyme inhibitors, primary screen, biochemical, fluorescence polarization; Prolyl endopeptidase-like (Homo sapiens), Q4J6C6; recombinant PREPL, fluorescence polarization activity-based probe; inhibition, % at 5.96 µM; 320,000 tested, 0.68% active; AID 2751, 2010; in the data active = inhibition above about 43%;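 also: 0% = enzyme with DMSO and 100% = wells lacking enzyme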
MEKK2 mut-MEK5 – MEK5 binding signal on mutant MEKK2 PB1, primary screen, biochemical, multiplex bead flow cytometry, Alexa488-MEK5. percent response, % at 10 µM. 290,000 tested, 0.35% active. AID 1530, 2009. Alexa488-MEK5 binding to MEKK2 mutant; in the data active = percent response above about 24%, passing the limit was not always enough
UBC13 inh – UBC13 polyubiquitin chain formation inhibitors, primary screen, biochemical, TR-FRET, uHTS | inhibition, % at 20 µM | 330,000 tested, 0.47% active | AID 485273, 2010; in the data active = inhibition above about 45%, passing the limit was not always enough; inconclusive = no clear call, values can overlap the other calls
ATG4B inhibitor – ATG4B protease inhibitors, primary screen, biochemical, fluorescence, uHTS; inhibition, % at 8.33 µM; AID 504462, 2011; 340,000 tested, 0.51% active; ATG4B cleavage of LC3-PLA2, NBD-HPC fluorescence, 1 h; Cysteine protease ATG4B (Homo sapiens), Q9Y4P1; in the data active = inhibition above about 40%
MEKK2wt PB1 HTS – modulators of MEK5 binding to wildtype MEKK2, primary screen, biochemical, multiplex bead flow cytometry, Alexa488-MEK5 | Alexa488-MEK5 binding to MEKK2 WT; actives lie on both sides | Mitogen-activated protein kinase kinase kinase 2 (Homo sapiens), Q9Y2U5 | binding response (% of control), % at 10 µM | 290,000 tested, 1.1% active; in the data active = binding response below about 67% or above about 130%; inconclusive = no clear call, values can overlap the other calls; inactive = in between
MEKK3 PB1 HTS – modulators of MEKK3-MEK5 PB1 binding, primary screen, biochemical, wildtype MEKK3, multiplex bead flow cytometry, Alexa488-MEK5. Mitogen-activated protein kinase kinase kinase 3 (Homo sapiens), Q99759. bead-based flow cytometry, Alexa488-MEK5 binding to MEKK3; actives lie on both sides; 0 = blocked by unlabeled MEK5, 100 = vehicle. binding response (% of control), % at 10 µM. 290,000 tested, 1.4% active. AID 1529, 2009;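 active = binding response more than 3 SD above or below the average of its plate-row segment, actives on both sides; inconclusive = wells at one plate position flagged as instrument error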;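 also: Alexa488 bead fluorescence after subtracting the streptavidin-only scavenger bead signal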
Target sequence (Q99759 whole entry, looked up): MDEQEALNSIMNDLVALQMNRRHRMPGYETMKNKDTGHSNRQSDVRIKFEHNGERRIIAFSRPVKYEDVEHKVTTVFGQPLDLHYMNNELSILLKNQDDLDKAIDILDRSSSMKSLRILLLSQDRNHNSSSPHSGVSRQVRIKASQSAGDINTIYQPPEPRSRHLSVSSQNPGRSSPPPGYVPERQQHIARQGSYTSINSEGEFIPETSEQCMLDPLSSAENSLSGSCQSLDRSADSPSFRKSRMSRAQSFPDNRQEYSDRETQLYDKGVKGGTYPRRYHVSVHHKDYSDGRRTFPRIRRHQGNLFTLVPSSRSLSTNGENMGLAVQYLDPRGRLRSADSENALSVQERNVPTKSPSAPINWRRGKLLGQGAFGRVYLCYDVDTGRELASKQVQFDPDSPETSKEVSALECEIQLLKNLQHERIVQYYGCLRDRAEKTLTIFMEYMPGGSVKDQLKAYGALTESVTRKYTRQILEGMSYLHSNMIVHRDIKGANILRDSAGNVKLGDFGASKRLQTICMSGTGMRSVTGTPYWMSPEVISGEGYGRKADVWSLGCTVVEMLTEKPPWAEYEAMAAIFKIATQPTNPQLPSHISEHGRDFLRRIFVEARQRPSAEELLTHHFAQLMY
MEKK2wt confirm – modulators of MEK5 binding to wildtype MEKK2, confirmation, biochemical, single concentration, multiplex bead flow cytometry | 5,900 tested, 2.4% active | shares compounds with MEKK3 PB1 HTS | Alexa488-MEK5 binding to MEKK2 WT; actives lie on both sides | binding response (% of control), % at 10 µM; in the data active = binding response below about 16% or above about 210%; inactive = in between
MEKK2mut confirm – mutant MEKK2 PB1-MEK5 binding signal retest – biochemical, single concentration, multiplex bead flow cytometry, confirmation | shares compounds with MEKK3 PB1 HTS | Alexa488-MEK5 binding to MEKK2 mutant | percent response, % at 10 µM | 5,900 tested, 2% active; in the data active = percent response mostly above about 71%, no sharp cut-off; inactive = mostly below about 38%;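 also: higher means compound restores mutant binding toward wildtype level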
MEKK3 confirm – MEKK3 wild-type PB1 binding to MEK5, inhibitors, confirmation, biochemical, bead multiplex flow cytometry, single concentration, wildtype. shares compounds with MEKK3 PB1 HTS. Alexa488-MEK5 binding to MEKK3; hits give low values. binding response (% of control), % at 10 µM. 5,900 tested, 1.8% active. AID 1894, 2009;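 active = binding response below 72% of control, or above a set upper limit, though filed actives all read lower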;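 also: 100% = DMSO only wells and 0% = binding blocked by excess unlabeled MEK5; lower values mean stronger disruption of MEK5 binding to MEKK3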
An asterisk follows results filed as active; u = inconclusive; x = no result given; [ ] = dose if it differs, or a comment.

SMILES	PREPL inhibitor	MEKK2 mut-MEK5	UBC13 inh	ATG4B inhibitor	MEKK2wt PB1 HTS	MEKK3 PB1 HTS	MEKK2wt confirm	MEKK2mut confirm	MEKK3 confirm
CC(=NN1CC(=O)NC1=O)c1ccc([N+](=O)[O-])o1	x	x	x	-1	x	x	x	x	x
CC1CC(=O)Nc2ccccc2N1C(=O)CN1CCN(c2ccccc2)CC1 (stereo unspecified)	-4	-4	-10	-6	-5.0*[inhibitor]	94	99	-5	99
CC1CC(C)CN(CC(O)COc2ccc3c(c2)CCC3)C1 (stereo unspecified)	12	1	-16	-2	110	152*	97	-3	98
COc1ccc(/C=C2\SC(N3CCc4ccccc4C3)=NC2=O)cc1	-6	1	1	38	103	131*	95	-10	99
c1cc(-c2cccs2)nc(-c2cccs2)c1	-1	-3	4	0	94	96	x	x	x
CCCn1nnc2c(=O)oc3ccccc3c21	-3	-1	12	1	100	98	x	x	x
CCOC(=O)CC(NS(=O)(=O)c1ccc2[nH]c(=O)sc2c1)c1ccc(C)cc1 (stereo unspecified)	-11	8	2	5	104	104	x	x	x
S=C(NCCN1CCOCC1)Nc1ccc(Br)cc1	-2	0	0	9	104	145*	99	-7	100
NNC(=O)c1nn(-c2ccc(Cl)cc2)ccc1=O	-23	-5	-4	-3	93	102	x	x	x
COc1ccccc1CCN=C(N)NS(=O)(=O)c1ccccc1F	13	7	4	-4	104	103	x	x	x
O=C(Cc1coc(-c2ccc(F)cc2)n1)Nc1ccccc1	-14	-46	10	6	2.0*[inhibitor]	2.0*[inhibitor]	110	2	107
O=S(=O)(Nc1cccnc1)c1cccs1	13	-24	-15	-7	54	41*[inhibitor]	111	14	106
CC[C@@H]1CC=C[C@H]2[C@H]1C(=O)N(Cc1ccccc1)[C@H]2c1ccc2ccccc2c1	x	-7	-8	x	94	79*[inhibitor]	99	14	102
CC(=O)c1ccc(NS(=O)(=O)c2ccc3ccccc3c2)cc1	-23	-1	-2	1	95	73*[inhibitor]	106	2	99
COc1ccccc1NC(=O)c1ccc2c(O)c(S(=O)(=O)c3ccccc3)c(=O)[nH]c2c1	3	5	-6	4	101	100	x	x	x
CCOC(=O)N1CCC(C(=O)NNC(=O)c2ccc(Cl)cc2Cl)CC1	0	-1	-4	-1	99	102	x	x	x
COc1ccccc1N1CCN(C(=O)C2=CC=CN3CCS(=O)(=O)N=C23)CC1	9	x	2	-4	x	x	x	x	x
O=C(O)c1cccc(N2C(=O)c3cccc(Oc4ccc(Cl)cc4)c3C2=O)c1	1	-1	-31	-7	101	131*	93	-6	96
CN(C)C(=O)C(CCN1CCC(O)(c2ccc(Cl)cc2)CC1)(c1ccccc1)c1ccccc1	28	12	36	-1	150*	116	123	7	103
O=[N+]([O-])c1ccccc1Nc1c2ccccc2nc2ccccc12	-3	-2	-30	-2	100	103	x	x	x
CCc1ccccc1NS(=O)(=O)Cc1ccccc1	-11	4	-6	-5	108	100	x	x	x
COc1ccc(/C=N/Nc2ccc(C(F)(F)F)cc2[N+](=O)[O-])cc1O	1	0	-57	-5	102	131*	103	4	99
C=CCOc1c2ccc(C(=O)NCCc3ccc(C)cc3)cc2nn1C	12	14	11	-11	123	126*	68	-14	93
Cc1ccc(F)c(CNC(=O)C2CCC(=O)N(Cc3ccccn3)C2)c1F (stereo unspecified)	15	5	3	10	98	99	x	x	x
COc1ccc(NC(=O)c2ccc(NS(=O)(=O)c3cccc4cccnc34)cc2)cc1	-5	0	6	-1	104	101	x	x	x
SMILES	PREPL inhibitor	MEKK2 mut-MEK5	UBC13 inh	ATG4B inhibitor	MEKK2wt PB1 HTS	MEKK3 PB1 HTS	MEKK2wt confirm	MEKK2mut confirm	MEKK3 confirm
COc1ccc(S(=O)(=O)N2CCC(C(=O)N3CCCCC3)CC2)cc1OC	1	6	-2	0	121	130*	98	9	102
O=C1COc2ccc(C(=O)CSc3nnc(Cc4cccs4)n3-c3ccc(Cl)cc3)cc2N1	6	-24	-4	-6	65	55*[inhibitor]	101	4	108
O=C(COC(=O)CNC(=O)c1ccc(Cl)c([N+](=O)[O-])c1)NCC1CCCO1 (stereo unspecified)	5	x	4	-4	x	x	x	x	x
CCN1C(=O)C(CC(=O)Nc2ccc(F)cc2)N(CCCN2CCN(c3ccc(F)cc3)CC2)C1=S (stereo unspecified)	42	25	8	-4	143*	107	133	25	108
Cc1ccc(CCNC(=O)CN(C)S(=O)(=O)c2ccc3c(c2)n(C)c(=O)c(=O)n3C)cc1	23	27	-13	-7	113	124	x	x	x
Cc1cc(C)c2c(N)c(-c3nnc(SCc4ccc(Cl)cc4)n3C)sc2n1	20	-3	10	-9	92	96	x	x	x
O=C(CCC1CCCC1)N1CCN(C(=O)COc2ccccc2)CC1	22	-9	-6	0	87	75*[inhibitor]	96	-10	101
CCOCc1c(C(=O)OCC(=O)Nc2ccc(C)c(S(=O)(=O)N(C)C)c2)oc2ccccc12	10	0	-6	-7	110	135*	105	-2	103
COc1ccc(-c2nn3c(-c4ccccc4)nnc3s2)cc1	-1	3	11	32	108	105	x	x	x
COc1ccc(-c2sc(Nc3ccccc3)n[n+]2-c2ccc(F)cc2)c(C)c1C	24	37*	42	13	141*	110	120	10	99
N/C(Cc1cccc2ccccc12)=N\OC(=O)Cc1cccs1	-5	0	-3	27	100	144*	98	0	102
O=C(NCc1ccccc1)C1CCC(CNc2c(N3CCCCC3)c(=O)c2=O)CC1 (stereo unspecified)	-3	-7	-14	-7	77	70*[inhibitor]	102	2	103
